SMILES strings stand for the structures. Compounds without any hit were thinned out: in the full panel of roughly 83,000, 20% have a hit.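 Compound tested at a single concentration for 48 hours in 96-well plates; a percent growth value below 10 was scored as active.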 Unmarked numbers belong to inactive results. Calls of active or inactive are those of the source.

The test system of the assay is ACHN renal. In words: NCI-60 one-dose screen, 48 h (100 = growth as untreated, 0 = no growth, -100 = all killed). The settings on record: 10 µM unless noted. The procedure: Growth inhibition of the ACHN human tumor cell line is measured as a screen for anti-cancer activity. Cells are grown in 96 well plates and exposed to the test compound for 48 hours. Compounds are tested at a single concentration, which is 10^-5 M for most compounds. The reported endpoint is percent growth (GI% or GIPRCNT), where numbers from 0 - 100% represent growth inhibition, and numbers from -100% - 0 represent cell death. For example, a value of 40 represents 60% growth inhibition. A value of 0 means no net growth occurred over the course of the experiment. A value of -40 indicates 40% of cells at the beginning of the experiment died by the end of the experiment. A value of -100 means all cells are dead at the end of the experiment.
NCI-60 Human Tumor Cell Lines Screen was performed using the standard one-dose NCI protocol, which is described in more detail at https://dtp.cancer.gov/discovery_development/nci-60/default.htm.
Compounds with GIPRCNT values below 10 were considered active. Activity score was based on GIPRCNT using the following formula: […]
Score is 0 for GIPRCNT values of 100 or above, 50 for GIPRCNT values of 0, and 100 for GIPRCNT values of -100.
On to `Cc1nc(-c2cc3ccccc3oc2=O)ccc1C(=O)/C=C/c1ccc(N2CCOCC2)cc1`, for which the growth is 70.9%. On to `COc1ccc(-n2c(SCC(=O)Nc3ccc(-c4nc5ccccc5[nH]4)cc3)nc3ccccc3c2=O)cc1`, for which the growth was 54%. In the case of `CS(=O)(=O)c1ccc(-c2nc3ccccn3c2-c2nc3ccc([N+](=O)[O-])cc3[nH]2)cc1` it was 88.6%. Regarding `COc1ccccc1/C=C/C=N/NC1=NC2C(S1)N(C)C(=O)N2C` (stereo not given), the growth was 46.3%. In the case of `O=C(N/N=C/c1ccc[nH]1)c1[nH]c2ccc(Br)cc2c1-c1ccccc1` it was 12.2%. In the case of `Clc1ccc(Cc2nnc3sc(-c4cccnc4)nn23)cc1` it was 96.8%. In the case of `Nc1nc(N)c2c(n1)NC(c1ccc(F)cc1)CC(c1ccc(Nc3nc(NCCO)nc(Nc4ccc(Cl)cc4)n3)cc1)=N2` (stereo not given) it was 39.5%; in that of `Cc1nc(-c2cc3ccccc3oc2=O)ccc1C(=O)/C=C/c1ccccn1`, 58.7%; in that of `COc1ccc(-c2cc(C(=O)N=Nc3c(O)[nH]c4ccccc34)c3ccccc3n2)cc1OC`, 102%. On to `CCCC(=O)NC(c1ccc(N(CC)CC)cc1)c1cc(C)c2cccnc2c1O` (stereo not given), for which the growth is 10.7%.

For `O=C(CCCN1C(=O)/C(=C/c2ccccc2F)SC1=S)N1CCOCC1`, the growth is 78.1%.

Regarding `C/C(=N\NC(N)=O)c1c(O)sc(=O)[nH]c1=O`, the growth is 101%. In the case of `c1ccc2c(NCCCN3CCOCC3)c3oc4ccccc4c3nc2c1` it was -9% (active). As to `C=CCSc1ccc2c(c1)C(N1CCNCC1)=Nc1ccccc1O2`, the growth is 70.3% [8.25 µM]. In the case of `CN(C)c1ccc(-c2c(NC(C)(C)C)nc3c(OCCc4ccccc4)cccn23)cc1` it was 17.7%. In the case of `Cn1c(SCC(=O)c2cccs2)nc2ccccc2c1=O` it was 91.7%; in that of `O=C(CN1C(=O)/C(=C/c2ccccc2)SC1=S)N1CCOCC1`, 77.9%. Consider `COc1ccc(NC2=C(Cl)C(=O)C(C)=C(C)C2=O)cc1OC`, for which the growth is 91.4%. In the case of `O=C(N/N=C/c1ccc([N+](=O)[O-])s1)c1[nH]c2ccc(Br)cc2c1-c1ccccc1` it was 12.7%; in that of `COc1ccc2[nH]cc(-c3cc(N)n4nc(-c5c[nH]c6ccc(OC)cc56)cc4n3)c2c1`, -31.9% (active); in that of `CO/N=C1\CCc2c(sc(NC(=O)c3cccc(C(F)(F)F)c3)c2C(N)=O)C1`, -23.7% (active). On to `COc1ccc(COc2ccc(/C=C3/C(=O)Nc4cc(Cl)ccc43)cc2)cc1`, for which the growth was 95.7%. In the case of `COc1ccc([C@@H]2c3[nH]c4ccccc4c3CC3C(=O)N(C4CCN(Cc5c(F)cccc5F)CC4)CC(=O)N32)c(OC)c1` (stereo not given in full) it was 47.6% [5.26 µM]. On to `O=C(N/N=C/c1ccc([N+](=O)[O-])o1)c1[nH]c2ccc(Br)cc2c1-c1ccccc1`, for which the growth is 16.1%.

With `CCN1C(=S)N(CC)C2C1N=C(SC)N2/N=C/C=C/c1ccccc1[N+](=O)[O-]` (stereo not given), the growth was 78.1%. In the case of `O=C(CSc1nnc(-c2ccc3nc(-c4ccc(Cl)cc4)[nH]c3c2)o1)Nc1ccc(C(=O)/C=C/c2ccc(Cl)cc2)cc1` it was 98.1%; in that of `CC1=C(C)C(=O)C(Nc2cccc(C(F)(F)F)c2)=C(Cl)C1=O`, -37.7% (active). For `COc1ccc(C(=O)/C=C/c2ccc(Oc3nc(NCCO)nc(N4CCOCC4)n3)c(OC)c2)cc1`, the growth is 62.5%. In the case of `Cc1[nH]nc2ncc(C#Cc3cncc(C(=O)Nc4ccc(CN5CCN(C)CC5)c(C(F)(F)F)c4)c3)cc12` it was 4.36% (active); in that of `CS(=O)(=O)c1ccc(-n2cc(/C=C/C(=O)c3ccc(NC(=O)CO[N+](=O)[O-])cc3)c(-c3ccc(Cl)cc3)n2)cc1`, 88.5%. In the case of `Clc1ccc2c(OCCCN3CCOCC3)c3oc4ccccc4c3nc2c1` it was 15.3%; in that of `N#Cc1nc(-c2ccccc2)oc1N1CC[C@@H](CO)C1`, 95.9%. In the case of `Clc1ccc2oc3c(NCCCn4ccnc4)c4ccccc4nc3c2c1` it was 9.12% (active); in that of `N#Cc1ccc(/C=N/NC(=O)c2[nH]c3ccc(Br)cc3c2-c2ccccc2)s1`, 18.2%.

Regarding `COc1cc2cc(Oc3ccc(NC(=O)c4cccc(C(F)(F)F)c4)cc3)c(C)nc2cc1OCCN1CCCCC1`, the growth was 80.5%. In the case of `CN1CCN(Cc2ccc(NC(=O)c3cncc(C#Cc4cnc5ccc(N6CCSCC6)nn45)c3)cc2C(F)(F)F)CC1` it was -91.4% (active); in that of `CN(C)S(=O)(=O)c1oc(-c2ccccc2)nc1C#N`, -83.9% (active); in that of `Cn1cc(-c2cc(N)n3nc(-c4cn(C)c5ccc(Cl)cc45)cc3n2)c2cc(Cl)ccc21`, 102%. In the case of `COc1cc(OC)c(C2C(Cl)C(=O)N2Nc2ncnc3ccccc23)cc1OC` (stereo not given) it was 90.5%. In the case of `COc1ccc(C(=O)c2cc(C(=O)/C=C/c3c(Cl)cccc3Cl)c3cc(C)ccn23)cc1` it was 101%.

(Values after PubChem BioAssay (NCI).)
